This is one part of the list. Values without a mark were called inactive. Active and inactive are the calls of the source.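 How the source made its calls: active means inhibition above the mean of test compounds lying between the control limits plus 3 SD of those (cut at about 14% in these data); inactive means the rest.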

Sequence of Fibrinogen beta chain (Homo sapiens) (P02675 whole entry, looked up): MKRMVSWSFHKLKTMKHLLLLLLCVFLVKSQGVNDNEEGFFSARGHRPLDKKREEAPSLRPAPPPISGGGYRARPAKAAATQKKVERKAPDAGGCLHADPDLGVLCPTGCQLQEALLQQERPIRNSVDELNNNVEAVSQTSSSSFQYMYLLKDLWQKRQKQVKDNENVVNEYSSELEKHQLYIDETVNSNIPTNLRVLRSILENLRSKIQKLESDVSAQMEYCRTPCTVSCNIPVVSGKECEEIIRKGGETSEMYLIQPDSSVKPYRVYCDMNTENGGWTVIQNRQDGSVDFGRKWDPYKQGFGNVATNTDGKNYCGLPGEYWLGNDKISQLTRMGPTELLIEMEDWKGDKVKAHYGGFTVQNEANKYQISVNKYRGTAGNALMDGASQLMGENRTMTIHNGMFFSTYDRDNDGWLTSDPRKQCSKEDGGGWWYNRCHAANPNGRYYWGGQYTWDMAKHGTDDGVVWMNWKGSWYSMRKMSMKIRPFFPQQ

The test concerns the target Fibrinogen beta chain (Homo sapiens) (UniProt P02675). Nature of the test: DD(E) binders in alternate-peptide displacement assay, confirmation, counter-screen for fibrin DD(E)-Tn6 binding project, biochemical, fluorescence polarization, human fibrin (AID 720621).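 Further: 0% = median of compound wells and 100% = wells with Aha-Tn7 blocking peptide.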 To be noted: TRITC-Tn6 fluorescence polarization displacement, at 8.3 µM, stronger effect = higher value, 0% = median of compound wells, not DMSO. For orientation: The purpose of a counterscreen is to sort out artefacts and off-target activity.
As to `CCc1cc(-c2nnc(SCC(=O)NC3CC3)n2C)cs1`, the inhibition (usually the drop in the measured response relative to a control, in per cent) was 0.11%.
With `COc1cc(NC(=O)c2ccc(CNc3c(N4CCCC4)c(=O)c3=O)cc2)cc(OC)c1OC` the figure was -3.04%.
The value for `CCc1ccccc1NC(=S)Nc1cc(OC)c(NC(=O)C(C)C)cc1OC` was 2.55%; that for `Cc1cc2nc3c(=O)[nH]c(=O)nc-3n(C[C@H](O)[C@H](O)[C@H](O)CO)c2cc1C` was 53.3% (active).
For the compound `Cc1nnsc1S(=O)(=O)Cc1ccccc1Cl`, the inhibition was -7.19%.
Regarding `COc1ccc(Nc2nc(-c3ccccc3)cs2)cc1`, the inhibition was 3.89%.
With `Cc1ccc(NC(=O)CN2CCc3ccccc3C2)cc1`, the inhibition is -3.5%.
The value for `Oc1ccc(N=Cc2sc3ccccc3c2Cl)cc1` was -3.72%; that for `CONc1nc2nonc2nc1NOC` was 0.1%; that for `O=c1[nH]n(-c2ccc([N+](=O)[O-])cc2)c(=O)c2ccccc12` was -1.25%.

Values taken from PubChem BioAssay AID720621 (The Scripps Research Institute Molecular Screening Center, 2013).
